Measurements taken from PubChem BioAssay.
Activity calls are given as the source filed them.

Assay: optical density change of DRC41 E. coli – strain DRC41, OD650, 24 h, E. coli filamentation project, primary screen (AID 1093);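 note: MC1000 strain lacking acrAB efflux and sulA so SOS filamentation is blocked; test concentration not given here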
Details: E. coli DRC41 growth, higher = more signal, called active from +8 up or from −8 down

Row | Compound | z-score
1 | COc1ccc([Si](C)(C)[C@@H]2[C@@H](CC(=O)N3Cc4ccccc4C[C@H]3CO)O[C@]3(C(=O)N(Cc4ccc(N5CCC5=O)cc4)c4ccccc43)[C@H]2C)cc1 | 0.409 (inactive)
2 | Cc1ccc([C@H]2C(C(=O)O)=C[C@@H](C(C)(C)C)N2S(=O)(=O)c2ccc(C)cc2)cc1 | -1.01 (inactive)
3 | CN1C(=O)[C@@]2(Cc3ccccc3)N=C(c3ccc(OCCCO)cc3)O[C@H]2c2ccccc21 | 0.291 (inactive)
4 | COCCCNC(=O)[C@@]1(Sc2ccc(C)cc2)CC(=O)N(C(C)C)[C@@H]1c1ccc(CO)cc1I | -2.04 (inactive)
5 | CC(C)C(=C=CC[C@@H](O)c1cccc(OCCO)c1)C[C@@H](O)COCc1ccccc1 | 1.61 (inactive)
6 | COC(=O)[C@@]1(Cc2ccccc2)[C@H]2c3cc(C(=O)N4CCCC4)n(CCSCCO)c3C[C@H]2CN1C(=O)c1ccccc1 | -1 (inactive)
7 | CCOC(=O)C1=C[C@@H](C(C)(C)C)N(S(=O)(=O)c2ccc(C)cc2)[C@H]1c1cccc(Cl)c1 | -0.695 (inactive)
8 | C=C[C@H](C)[C@H](OC(=O)Nc1ccc(OC)cc1)c1ccc(OCCO)cc1 | 2.01 (inactive)
9 | C[C@]1(C(=O)O)c2ccccc2C(=O)N(Cc2ccc(OC(F)(F)F)cc2)[C@H]1c1ccc(CO)cc1 | 0.402 (inactive)

Assay: probe aLefty2 binding to arrayed compounds – biochemical, biotinylated probe, 635/667 nm fluorescence, primary screen (AID 1094);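 note: score merges spot fluorescence near 667 nm with spot signal-to-noise ratio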
Details: small-molecule microarray, higher = more signal

Row | Compound | composite z-score
10 | COc1cc(NN2C(C(O)c3ccc(I)cc3)C=CC3C(=O)N(c4ccccc4)C(=O)C32)cc(OC)c1OC (stereo unspecified) | 0.25
11 | CN(C)CCCC[C@@H]1NC(=O)[C@@H]2C[C@H](C(=O)O)[C@H](c3cccc(OCCO)c3)N2C1=O | -0.036
12 | CN1C(=O)C2C=CC(C(O)c3cc(C(F)(F)F)cc(C(F)(F)F)c3)N(Nc3ccccc3)C2C1=O (stereo unspecified) | -0.194
13 | C=C(/C(=C/C[C@H](OC(=O)c1ccncc1)c1ccccc1OCCO)c1cnc2ccccc2c1)C(C)C | -0.0632
14 | COC(=O)[C@@]1(Cc2ccccc2CN=[N+]=[N-])N=C(c2ccc(OCCCO)cc2)O[C@H]1c1ccccc1 | 0.547
15 | C=CCC(OC(C)=O)[C@@H]1[C@@H](N(Cc2cccc3ccccc23)C(=O)c2ccc(-c3ccccc3)cc2)c2cc(OCCCO)ccc2N1C(=O)c1ccc(-c2ccccc2)cc1 (stereo partly specified) | -0.0179
16 | COC(=O)[C@@]1(Cc2ccc(F)cc2)[C@H]2c3cc(C(=O)N(C)C)n(Cc4c(CO)[nH]cc(C)c4=O)c3C[C@H]2CN1C(=O)c1ccccc1 | 0.378
17 | CN(C)C(=O)[C@]1(CCS(=O)(=O)c2ccccc2)N=C(c2ccc(OCCCO)cc2)O[C@@H]1c1ccccc1 | 0.0943
18 | CC(C)OC(=O)CC(=O)CC(O)c1ccc([N+](=O)[O-])cc1 (stereo unspecified) | 0.0416
19 | CCN(CC)c1ccc(N2CC=CC34O[C@@H]5/C=C\CCC(C)OC(=O)C5[C@H]3C(=O)N(C(C)CO)[C@@H]4C2=O)cc1 (stereo partly specified) | -0.149
20 | Cc1ccc(C(C)CC(O)C2C=CC3C(=O)N(c4ccccc4)C(=O)C3N2Nc2ccc(C#N)cc2)o1 (stereo unspecified) | 0.188
21 | Cc1ccc(F)cc1S(=O)(=O)N[C@@H]1CCN(Cc2cccc3[nH]ccc23)C1 | -0.0728
22 | O=C1C2C=CC(C(O)c3ccco3)N(Nc3ccccc3)C2C(=O)N1c1ccccc1 (stereo unspecified) | -0.147
23 | CCOC(=O)C1=CCC(c2ccco2)N(S(=O)(=O)c2ccc(C)cc2)C1 (stereo unspecified) | 0.18
24 | O=C(NCCN1CCOCC1)[C@@H]1c2ccccc2C(=O)N(Cc2ccccc2)[C@H]1c1ccc(CO)cc1 | -0.129
25 | CCOC(=O)C1=C[C@@H](c2ccccc2)N(S(=O)(=O)c2ccc(C)cc2)[C@H]1c1ccccc1 | -0.0113
26 | COCCOC(=O)N1C(=O)[C@@]2(c3cc(C#Cc4ccc(OC)cc4)ccc31)[C@H](c1ccc(OCCO)cc1)N1[C@H](c3ccccc3)[C@H](c3ccccc3)OC(=O)[C@H]1[C@@H]2C(=O)Nc1nc2ccccc2s1 | 0.188
27 | [N-]=[N+]=Nc1ccccc1C[C@]1(C(=O)O)N=C(c2ccc(OCCCO)cc2)O[C@H]1c1ccccc1N=[N+]=[N-] | 0.376
28 | CC=CC(O)C1C=CC2C(=O)NC(=O)C2N1Nc1ccccn1 (stereo unspecified) | 0.0261
29 | CCOC(=O)C1=C[C@@H](C(C)(C)C)N(S(=O)(=O)c2ccc(C)cc2)[C@H]1c1ccccc1 | 0.0194
30 | COC(=O)[C@@]1(Cc2ccc(F)cc2)[C@H]2c3cc(C(=O)N4CCCC4)n(CC4CC4)c3C[C@H]2CN1C(=O)c1ccccc1 | 0.329
31 | CO[C@H]1O[C@H](CO)[C@@H](OC(=O)Nc2ccc(C#N)cc2)[C@@H]2OC(=O)[C@H](Cc3cccc(Br)c3)C/C=C/C[C@@H](Cc3cccc(Br)c3)C(=O)O[C@@H]12 | 0.212
